From PubChem BioAssay (NCI)
This is part of a sample that, as a whole, favours compounds with a hit. Of some 83,000 tested, about 20% had one in any assay.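 Results are percent growth after 48 hours of single-concentration exposure. 100 means growth as in untreated cells, lower positive values show inhibition; negative values down to -100 show cell death.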 Unmarked numbers belong to inactive results. The source made the active and inactive calls. The calls were made as follows: active = growth percent below 10; inactive = the rest.

How the values were obtained:
Assay in all cases: NCI-60 one-dose screen, 48 h (100 = growth as untreated, 0 = no growth, -100 = all killed)
Conditions in all cases: 10 µM unless noted
[1] = test system: SK-MEL-2 melanoma
[2] = test system: EKVX NSCLC
[3] = test system: SN12C renal
[4] = test system: UO-31 renal
[5] = test system: TK-10 renal
[6] = test system: ACHN renal
[7] = test system: CAKI-1 renal
[8] = test system: A498 renal
[9] = test system: CCRF-CEM leukemia
[10] = test system: MOLT-4 leukemia

| SMILES | growth [1] | growth [2] | growth [3] | growth [4] | growth [5] | growth [6] | growth [7] | growth [8] | growth [9] | growth [10] |
| --- | --- | --- | --- | --- | --- | --- | --- | --- | --- | --- |
| O=C(Nc1ccc(Oc2ccc(F)cc2)c(Cl)c1)c1cnccn1 | 53.6% | 78% | 69.8% | 65% | 85.8% | 94.1% | 49.7% | 67.7% | 64.1% | 45.1% |
| O=C(CCCSc1nc(-c2ccccc2)cc(-c2ccccc2)n1)NO | 3.29% (active) | 10.3% | 12.3% | -13.9% (active) | 9.4% (active) | 0.594% (active) | 1.69% (active) | -15.6% (active) | 3.58% (active) | 4.55% (active) |
| Cc1cc(C)c(O)c(CNCCCNCc2cc(C)cc(C)c2O)c1 | 88.5% | 75% | 73.4% | 28.2% | 77% | 73.6% | 62.1% | 47% | 68.4% | 67.5% |
| C=C(C)[C@@H]1CC[C@]2(c3ncc(C)o3)CC[C@]3(C)[C@H](CC[C@@H]4[C@@](C)(CCC#N)[C@H](C(=C)C)CC[C@]43C)[C@@H]12 | -89.5% [100 µM] (active) | -79.1% [100 µM] (active) | -91.5% [100 µM] (active) | -94.4% [100 µM] (active) | -90.6% [100 µM] (active) | -97.8% [100 µM] (active) | -96.4% [100 µM] (active) | -93.4% [100 µM] (active) | -11.1% [100 µM] (active) | -35.4% [100 µM] (active) |
| COc1ccc(-c2cc(-c3ccc(Cl)cc3)nc(SCCCCCCC(=O)NO)n2)cc1 | 87.1% | 44.2% | 41.3% | 11.8% | 34.7% | 16.1% | 4.58% (active) | 52% | 3.36% (active) | 9.33% (active) |
| Cc1ccc2c(c1)C(C)Cc1c(Cl)ncnc1N2C (stereo not given) | -21.4% (active) | 22.2% | 32.8% | 18% | 18.3% | 32% | 31% | -19.2% (active) | 49.7% | 13.6% |
| Cc1ccc(S(=O)(=O)NCCCNc2nccc(-c3c(-c4cccc(F)c4)nc4occn34)n2)cc1 | 87.8% | 78.7% | 70.1% | 43.6% | 79.8% | 80.9% | 53.4% | 57.5% | 42.2% | 27% |
| O=c1[nH]cnc2c1ccn2C1OC(CO)C(O)C1O (stereo not given) | 21.2% | 79% | 63.1% | 37.9% | 52.7% | 27.8% | 37.2% | 57.5% | 64.1% | 53.6% |
| Cc1ccc2c(n1)C(=O)C(Cl)=C(Nc1ccc(N3CCN(C)CC3)cc1)C2=O | 68.4% | -81.8% (active) | -88.5% (active) | -97.4% (active) | 100% | -93.8% (active) | -100% (active) | 101% | -6.24% (active) | -25.6% (active) |
| CCCCCCSc1ncnc2nc[nH]c12 | 105% | 83.6% | 92.4% | 64.7% | 103% | 96.8% | 95.9% | 95.2% | 101% | 84.7% |
| CC1Cc2c(Cl)ncnc2N(C)c2ccc(O)cc21 (stereo not given) | 27% | 51.3% | 82.6% | 22.5% | 94.5% | 84.9% | 89.2% | 94.1% | 82.5% | 67.6% |
| CCn1cc(-c2ccnc(NCCNS(=O)(=O)c3ccc(Br)cc3)c2)c(-c2cccc(OC)c2)n1 | 90.8% | 77% | 77% | 45.6% | 83.2% | 82.6% | 66.1% | 66.2% | 43.2% | 34.8% |
| O=C1/C(=C/c2cccc(OCc3ccccc3)c2)Oc2cc(OCCN3CCCCC3)ccc21 | 134% | 87.6% | 81.9% | 65.1% | 118% | 97.6% | 84.4% | 81.7% | 53.8% | 82.4% |
| CCN(CC)c1ccc2cc(NC(=O)OCCNC(=O)CCNC(=O)[C@H](CC(C)C)NC(=O)C(C)(C)NC(=O)C(C)(C)NC(=O)[C@H](CC(C)C)NC(=O)CCNC(=O)C(C)(C)NC(=O)[C@H](CC(C)C)NC(=O)CCNC(=O)[C@@](C)(CC)NC(=O)[C@H](C)NC(=O)CCNC(=O)C(C)(C)NC(=O)[C@H](C)NC(=O)[C@@H]3CCCN3C(=O)[C@@](C)(CC)NC(=O)[C@H](Cc3ccccc3)NC(=O)C3CCCN3C(=O)C(C)(C)NC(=O)C3CCCN3C(=O)C(C)(C)NC(C)=O)c(=O)oc2c1 (stereo not given in full) | -80.4% (active) | -100% (active) | -74.6% (active) | -80.5% (active) | -93.3% (active) | -85.4% (active) | -92.4% (active) | -98.5% (active) | -63.5% (active) | -62% (active) |
| Cc1nn(-c2ccccc2)c(N2CCOCC2)c1-c1nc2ccc([N+](=O)[O-])cc2[nH]1 | 110% | 106% | 95.2% | 81.4% | 100% | 105% | 80% | 76.3% | 92.6% | 85.7% |
| CCCCCn1sc(=O)n(Cc2ccc(CNC(=O)OCc3ccc4cccc(O)c4n3)cc2)c1=O | 39.3% | 28.7% | -79.7% (active) | -100% (active) | -54% (active) | -100% (active) | -74.9% (active) | 4.89% (active) | 7.05% (active) | 1.87% (active) |
| O=C(N/N=C/c1ccc([N+](=O)[O-])cc1)c1ccc(Br)o1 | 33.6% | 112% | 102% | -17.5% (active) | 131% | 107% | 106% | 116% | 99.5% | 123% |
